# Measurements from ChEMBL document CHEMBL3988442, “University of Dundee, Small-Polar-MMV Screening Library” (2021).
# About 1,200 (3.2%) of roughly 38,000 compounds showed an effect of 50% or more. The median lay at about -58%. This is one part of a sample in which strong results are shown more often than they occur.
# Test system: Plasmodium falciparum
# Test: Calibr Malaria Delayed Death Assay SOP
# Format: functional, organism-based
# Parameters: scale not given: in the data most compounds retested in dose-response had high values
# Conditions: concentration 4.99e-06 (unit not given; other assays of the set use mol/L)
row,Compound,Percent Effect [%]
1,CN(CCO)CC1COCCN1C(=O)C1(c2cccs2)CCCC1.O=CO (stereo not given),45.51
2,O=C(O)C(F)(F)F.O=C(O)C(F)(F)F.OCCN1CC2(CCN(CC3CC3)CC2)c2ccccc21,-50.6
3,CCCNCc1ccc(-c2cc(N)nc3[nH]ccc23)cc1,71.86
4,CCC(C)NC(=O)NCCC(=O)N1CCN(c2ccccn2)CC1 (stereo not given),-19.73
5,Cc1ccnc(OCC(=O)N2CCCC2)n1,-75.67
6,CC(=O)N1CCc2nc(N(C)C)nc(NCCc3ccccc3)c2CC1,-47.75
7,O=C(c1ccnc(N2CCOC(C(F)(F)F)C2)c1)N1CCCC1 (stereo not given),-34.44
8,Cc1ccc(F)c(S(=O)(=O)N2CCCC2c2ccncc2)c1 (stereo not given),-74.84
9,CCNc1ccnc(NC2CCN(CC(N)=O)CC2)n1,-56.83
10,CS(=O)(=O)NC1CCN(CCOCc2ccccc2)CC1,2.46
11,CN(C[C@H]1CN2CC[C@H]1C[C@@H]2CNC(=O)c1ccco1)c1ccccc1,70.91
12,COc1ccccc1-c1ncc(CN2CCCC(CCC(N)=O)C2)s1 (stereo not given),-45.2
13,COc1ccccc1C1(CNCc2ccc([S+](C)[O-])cc2)CC1 (stereo not given),68.71
14,CN1CCN(C2COC3(CCN(Cc4ccsc4)CC3)C2)CC1.O=C(O)C(F)(F)F.O=C(O)C(F)(F)F (stereo not given),-16.23
15,O=C(NCCN1CCOC1=O)c1cnc(-c2cccnc2)nc1,-89.05
16,COCC(=O)N1CCC2(CC1)CN(c1ccccn1)CCO2.O=C(O)C(F)(F)F,-99.25
17,CCn1cc(NC(=O)NCC(C)N(C)C)cn1 (stereo not given),-90.57
18,Cc1ccccc1-c1noc(CN2CCn3c(nnc3C3CC3)C2)n1,50.31
19,Cc1ccnc(NC(=O)c2ccc(Br)o2)c1,-122.7
20,Cc1cc(NC(=O)C(C#N)Cc2cnn(C)c2C)no1 (stereo not given),-0.6706
21,COc1cccc(CSc2nnc(C)n2CC(N)=O)c1,-57.97
22,O=C1N(Cc2ccc(F)c(F)c2)CCCC1(O)CNCC1CCCCC1 (stereo not given),73.06
23,COc1ccc(F)cc1CN1CCCC1Cn1nc(C)nc1C (stereo not given),-22.72
24,O=C(CN1CCS(=O)(=O)CC1)NCc1ccccc1F,-87.27
25,CCN(C(C)c1cccc(O)c1)S(=O)(=O)c1cccnc1 (stereo not given),75.64
26,Cc1cc(C(C)(O)CNC(=O)CCOCC(C)C)c(C)o1 (stereo not given),-34.27
27,CO[C@@H]1CCN(c2ncc(F)cn2)[C@@H]2CN(Cc3cccnc3)C[C@@H]21.O=C(O)C(F)(F)F.O=C(O)C(F)(F)F.O=C(O)C(F)(F)F,-59.6
28,CC(C)c1cc(NC(=O)c2ccc([S+]([O-])C(C)C)cc2)[nH]n1 (stereo not given),-180.3
29,Cl.NC(Cc1nc(-c2ccccc2)no1)c1ccccc1 (stereo not given),-266.4
30,O=C(NC[C@H]1OC[C@@H](NC2CCC2)[C@@H]1O)Nc1ccccc1,-143.1
